Laboratory results: PubChem BioAssay AID504534 (National Center for Advancing Translational Sciences (NCATS), 2011)
Results filed as inconclusive are left out. Entries that show only a call come without a potency. Activity calls are given as the source filed them. Calls come from the whole dose curve; as a rule, active = well fitted curve in the direction sought with a large enough effect; inconclusive = small, poorly fitted or top-dose-only effect, or another doubt; inactive = no such curve, though single readings can be large or run the other way.

Test: Secondary Assay for Inhibitors of Human Cdc-like kinase 4 (Clk4): HEK-293 Cell Viability Assay;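 note: cytotoxic hits lower the ATP light signal so activity reflects loss of viability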
Settings: HEK-293 viability, ATP luminescence (CellTiter-Glo), 24/48 h; series mostly up to 46.1 µM
Procedure: NIH Molecular Libraries Probe Production Centers Network [MLPCN] NIH Chemical Genomics Center [NCGC] MLPCN Grant: 1R03MH084827-01 Assay Submitter (PI): Tom Misteli NCGC Assay Overview: Cytotoxicity of the active compounds in the Clk4 screens was assessed using the CellTiter-Glo Luminescent Cell Viability Assay kit (Promega, USA) in the HEK-293 (ATCC) cell line. CellTiter-Glo measures the intracellular ATP present in metabolically active cells using Ultra-Glo as the luciferase to detect ATP levels. In brief, the luciferase in the buffer catalyzes the oxidation of luciferin to oxyluciferin and light which is dependent on ATP. […] Wells treated with various concentrations of cycloheximide (Sigma) and DMSO, and wells with media alone were used as positive and negative controls, respectively. […] [1] http://www.promega.com/tbs/tb288/tb288.pdf
NCGC Assay Protocol Summary: HEK-293 cells were grown in a flask up to 80% confluence. Cells were trypsinized, washed, and resuspended in MEM Eagle + 10% FBS + 1% pen-strep media at a concentration of 120 cells/uL. Five uL/well of cell solution was dispensed into a 1536-well assay plates (Greiner, solid white medium-binding plates) with Aurora Discovery BioRAPTR Flying Reagent Dispenser (FRD; Beckton-Dickenson). Cells were pre-incubated at 37 degree Celsius, 5% CO2 for four hours. Compound and control solutions (23nL) were then transferred to the assay plate using the Kalypsys 1536-pin tool. Assay plates were re- incubated at 37 degree Celsius, 5% CO2. After 24 or 48 hours, five uL of CellTiter Glo detection reagent was added. Luminescence signal was read with Perkin Elmer ViewLux plate reader after 30 min room temperature incubation.
Potency is the fitted concentration of half-maximal effect.

Row | Compound | Potency
1 | Cc1nc(CNc2ncnc3ccc(-c4ccc5c(c4)OCO5)cc23)cs1 | inactive
2 | CN(CC1CCCO1)c1ncnc2ccc(-c3ccc4c(c3)OCO4)cc12 (stereo not given) | inactive
3 | Cc1occc1CNc1ncnc2ccc(-c3ccc4c(c3)OCO4)cc12 | inactive
4 | O=C(O)c1ccc(-c2ccc3ncnc(NCC4CCCO4)c3c2)o1 (stereo not given) | inactive
5 | c1coc(CCNc2ncnc3ccc(-c4ccc5c(c4)OCO5)cc23)c1 | inactive
6 | CCOC(=O)c1ccc(-c2ccc3ncnc(NCc4csc(C)n4)c3c2)o1 | inactive
7 | Cc1ccc(CNc2ncnc3ccc(-c4ccoc4)cc23)o1 | inactive
8 | Cn1ccc2cc(-c3ccc4ncnc(NCc5cccc(F)c5)c4c3)ccc21 | inactive
9 | Cc1cccc(-c2ccc3ncnc(NCc4cccc(F)c4)c3c2)c1 | inactive
10 | Cc1nc(CCN(C)c2ncnc3ccc(-c4ccc5c(c4)OCO5)cc23)cs1 | inactive
11 | Cc1nc(CN(C)c2ncnc3ccc(-c4ccc5c(c4)OCO5)cc23)cs1 | 28.1 µM (active)
12 | c1nc(NCCc2cnc[nH]2)c2ccc(-c3ccc4c(c3)OCO4)cc2n1 | inactive
13 | CCNC(=O)c1ccc(-c2ccc3ncnc(NCc4nccs4)c3c2)o1 | inactive
14 | Cc1ccc(CN(C)c2ncnc3ccc(-c4ccc(C(=O)O)o4)cc23)o1 | inactive
15 | CCn1cnc(CCN(C)c2ncnc3ccc(-c4ccc5c(c4)OCO5)cc23)c1 | inactive
16 | Cc1nc(CSc2ncnc3ccc(-c4ccc5c(c4)OCO5)cc23)cs1 | inactive
17 | CN(C)CCCNc1ncnc2ccc(-c3ccc4c(c3)OCO4)cc12 | inactive
18 | Cc1cccc(CNc2ncnc3ccc(-c4ccc5c(ccn5C)c4)cc23)c1 | inactive
19 | c1cncc(CNc2ncnc3ccc(-c4ccc5c(c4)OCO5)cc23)c1 | inactive
20 | Cn1cnc(CCNc2ncnc3ccc(-c4ccc5c(c4)OCO5)cc23)c1 | inactive

Row | Compound | Potency
21 | CCOC(=O)c1ccoc1-c1ccc2ncnc(NCCc3cnc[nH]3)c2c1 | inactive
22 | Cn1ccc2cc(-c3ccc4ncnc(NCc5ccc6c(c5)OCO6)c4c3)ccc21 | inactive
23 | Cc1cccc(CNc2ncnc3ccc(-c4cccc(C)c4)cc23)c1 | inactive
24 | CC(O)c1ccc(-c2ccc3ncnc(N4CCOCC4)c3c2)o1 (stereo not given) | inactive
25 | Cc1csc(CNc2ncnc3ccc(-c4ccc5c(c4)OCO5)cc23)c1 | inactive
26 | CCOC(=O)c1ccc(-c2ccc3ncnc(NCc4ccc(C)o4)c3c2)o1 | inactive
27 | c1csc(CNc2ncnc3ccc(-c4ccc5c(c4)OCCO5)cc23)c1 | inactive
28 | Cc1ccsc1CNc1ncnc2ccc(-c3ccc4c(c3)OCO4)cc12 | inactive
29 | Cc1ccc(CN(C)c2ncnc3ccc(-c4ccc(CO)o4)cc23)o1 | 12.5 µM (active)
30 | c1nc(NCC2CCOC2)c2cc(-c3ccc4c(c3)OCO4)ccc2n1 (stereo not given) | inactive
31 | CN(Cc1cncn1C)c1ncnc2ccc(-c3ccc4c(c3)OCO4)cc12 | inactive
32 | Cc1cccc(CNc2ncnc3ccc(-c4ccoc4)cc23)c1 | inactive
33 | c1cncc(CNc2ncnc3ccc(-c4ccc5c(c4)OCCO5)cc23)c1 | inactive
34 | CN(C)CCNc1ncnc2ccc(-c3ccc4c(c3)OCO4)cc12 | inactive
35 | OCc1ccc(-c2ccc3ncnc(NCCc4cnc[nH]4)c3c2)o1 | inactive
36 | COc1cccc(-c2ccc3ncnc(NCc4cccs4)c3c2)c1 | inactive
37 | O=Cc1ccc(-c2ccc3ncnc(NCc4cccs4)c3c2)o1 | inactive
38 | Cc1cccc(CNc2ncnc3ccc(-c4cccc(Cl)c4)cc23)c1 | inactive
39 | Cc1occc1-c1ccc2ncnc(NCCc3cnc[nH]3)c2c1 | inactive
40 | Cc1nc(C)c(-c2ccc3ncnc(NCc4ncc[nH]4)c3c2)s1 | inactive
